# PubChem BioAssay AID743449 (Broad Institute, 2014)
# Among all 9,900 compounds or so, about 90 (0.9%) were called active. Roughly 2% stayed inconclusive and do not appear here. Only a selection was taken, and actives are over-represented in it overall. A number with no mark means an inactive call.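 Rule for the calls: active = mean normalized replicate activity at least 50 and at least half of replicates each reaching 50; inconclusive = only one of the two criteria met; inactive = neither criterion met.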
# Test: reduction of CTGF mRNA in DLD1 cells – DLD1 colon cancer cells, RT-qPCR, single point, primary screen (AID 743449);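 note: 0% = neutral control wells and 100% = dasatinib control wells; higher means stronger suppression of CTGF expression like dasatinib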
# Conditions: 24 h, at 12.5 µM, hits give high values
row,Structure (SMILES),inhibition
1,C[C@H](CO)N1C[C@H](C)[C@H](CN(C)Cc2cccnc2)Oc2ncc(-c3ccc(C#N)cc3)cc2C1=O,10.9%
2,O=C(Nc1ccc2c(c1)[C@@H]1C[C@@H](CC(=O)N3CCc4ccccc4C3)O[C@H](CO)[C@@H]1O2)c1ccc2c(c1)OCO2,21.2%
3,O=C(CN1CCOCC1)N1CC[C@@H]2[C@H](CO)Nc3ccc(-c4ccccc4F)cc3[C@@H]21,-17.8%
4,COCC(=O)N1[C@H](CO)[C@H](c2ccc(C#Cc3ccccc3F)cc2)[C@@H]1C#N,5.53%
5,CC(C)(C)S(=O)N1Cc2cc(C(=O)NCc3ccc4c(c3)OCO4)nc(-c3cccc(-c4cc5ccccc5o4)c3)c2[C@H]1CCO (stereo not given in full),20.7%
6,O=C(c1cccc(F)c1)N1CCCCN2[C@H](CO)[C@H](c3ccc(C#CC4(O)CCCC4)cc3)[C@@H]2C1,58.8% (active)
7,Cc1cccc(S(=O)(=O)N2C[C@H](O)COC[C@@H]3O[C@@H](CC(=O)Nc4ccccc4)CC[C@H]32)c1,8.1%
8,CC(C)(C)S(=O)N1Cc2cc(C(=O)NCc3ccc4c(c3)OCO4)nc(-c3cccc(-c4cccc(F)c4)c3)c2[C@@H]1CCO (stereo not given in full),55.2% (active)
9,O=C(Nc1ccc(C(F)(F)F)cc1)Nc1ccc2c(c1)[C@@H]1C[C@H](CC(=O)N3CCc4ccccc4C3)O[C@H](CO)[C@@H]1O2,-58%
10,C[C@@H]1CC=CC[C@H](c2ccc(F)cc2)NC(=O)[C@@H](Cc2ccccc2)N(C)C(=O)c2ccccc2O1 (mixture of isomers),60.2% (active)
11,C[C@H]1CN([C@@H](C)CO)C(=O)c2ccccc2-c2ccccc2CO[C@@H]1CN(C)S(=O)(=O)c1cn(C)cn1,-12.7%
12,C[C@H]1CN([C@@H](C)CO)C(=O)c2cc(C#Cc3ccccc3)cnc2O[C@@H]1CN(C)C(=O)c1ccccc1,34.5%
13,C[C@@H]1CN([C@@H](C)CO)C(=O)c2cccc(NC(=O)c3nc4ccccc4s3)c2O[C@@H]1CN(C)C(=O)Nc1ccc2c(c1)OCO2,13.9%
14,C[C@H](CO)N1C[C@H](C)[C@@H](CN(C)Cc2ccc(Oc3ccccc3)cc2)OCc2ccccc2-c2ccccc2C1=O,-10.6%
15,COc1ccccc1NC(=O)N[C@H]1CC[C@H](CCNS(=O)(=O)c2ccc(Cl)cc2)O[C@@H]1CO,8.99%
16,O=C(Nc1ccccc1F)N1C[C@@H]2[C@H](c3ccccc31)[C@@H](CO)N2C(=O)Cc1cccnc1,7.57%
17,O=C(Nc1ccc(F)cc1)N1C[C@@H]2[C@H](c3ccccc31)[C@@H](CO)N2Cc1ccccc1Cl,-18.1%
18,COc1ccc(C(=O)N2C[C@@H]3[C@H](c4ccccc42)[C@H](CO)N3C(=O)NC(C)C)cc1,-12.1%
19,COc1cccc(NC(=O)N2C[C@H](O)COC[C@H]3O[C@H](CC(=O)N(C)C)CC[C@@H]32)c1,-3.69%
20,CCc1nc(N2[C@H](CO)[C@@H](c3ccccc3-c3ccc(F)cc3)[C@@H]2C#N)sc1C,55.4% (active)
21,CCS(=O)(=O)N1CC(=O)N2[C@H](CO)[C@@H](c3ccc(C4=CCCCC4)cc3)[C@@H]2C1,0.977%
22,COc1ccc(S(=O)(=O)Nc2ccc3c(c2)C(=O)N([C@@H](C)CO)C[C@H](C)[C@@H](CN(C)S(=O)(=O)c2ccc(Cl)cc2)OCCCC[C@@H](C)O3)cc1,50.6% (active)

row,Structure (SMILES),inhibition
1,CCS(=O)(=O)N1CC2(CN(C(=O)c3ccc(F)cc3)[C@@H](CO)c3[nH]c4cc(OC)ccc4c32)C1,11.6%
2,Cn1cnc(S(=O)(=O)N[C@@H]2CC[C@H](CC(=O)NCC3CCCCC3)O[C@H]2CO)c1,-20.2%
3,CO[C@@H](CN(C)S(=O)(=O)c1ccc(C)cc1)[C@@H](C)CN([C@H](C)CO)S(=O)(=O)c1cccc(Cl)c1,74.7% (active)
4,CC(C)NC(=O)N[C@H]1CC[C@H](CC(=O)NCCCN(C)C)O[C@@H]1CO,12%
5,CC(C)(C)S(=O)N1Cc2cc(C(=O)NCc3ccc(Oc4ccccc4)cc3)nc(-c3cccc(-c4cccc(F)c4)c3)c2[C@@H]1CCO (stereo not given in full),9.98%
6,C[C@@H]1CN([C@H](C)CO)C(=O)CCCn2nncc2CO[C@@H]1CN(C)Cc1cccc(C(F)(F)F)c1,61.3% (active)
7,CCC(=O)N1Cc2cc(C(=O)NCc3cccc(F)c3)nc(-c3cccc(C4=CCCC4)c3)c2[C@H]1CCO,50.2% (active)
8,COc1ccccc1NC(=O)N1CCCCN2[C@H](C1)[C@@H](c1ccc(-c3cccc(C#N)c3)cc1)[C@@H]2CO,-9.55%
9,C[C@@H]1CN([C@@H](C)CO)C(=O)c2ccccc2-c2ccccc2CO[C@@H]1CN(C)Cc1ccccc1C(F)(F)F,-64.4%
10,CC(=O)N1C[C@@H]2N[C@H](C1)C2c1ccc(-c2ccccc2)cc1 (stereo not given in full),-22.3%
11,CNC[C@H]1Oc2c(NC(=O)Nc3cccc4ccccc34)cccc2C(=O)N([C@@H](C)CO)C[C@H]1C,-2.92%
12,COc1ccc(-c2ccc([C@H]3[C@H](CO)N4C(=O)CN(Cc5ccccc5)C[C@@H]34)cc2)cc1,-9.55%
13,CO[C@@H]1CC[C@@H]2CCOc3ccc(C#N)cc3C(=O)N(C)[C@H](C)C(=O)N(C)C[C@H]1O2,-48.9%
14,COc1ccccc1NC(=O)N1CCCCN2[C@H](CO)[C@H](c3ccc(-c4cccc(C#N)c4)cc3)[C@@H]2C1,52.5% (active)
15,CNC[C@@H]1Oc2c(NC(=O)Nc3cccc4ccccc34)cccc2C(=O)N([C@@H](C)CO)C[C@H]1C,17%
16,O=C(Nc1ccccc1)[C@H]1[C@H](CO)[C@H]2Cn3c(cccc3=O)[C@@H]1N2C(=O)c1ccc(F)cc1,11.4%
17,Cc1cccc(-c2ccc([C@@H]3[C@@H](CO)N4CCCCN(S(=O)(=O)c5ccccc5F)C[C@H]34)cc2)c1,15.5%
18,CC(C)NC(=O)N[C@@H]1CC[C@H](CC(=O)NCCCN(C)C)O[C@@H]1CO,50.2% (active)
19,CCCNC(=O)N1[C@@H]2Cn3c(cccc3=O)[C@H]1[C@@H](C(=O)N1CCC(Cc3ccccc3)CC1)[C@@H]2CO,-24.7%
20,COc1cccc(CNC(=O)[C@H]2[C@H](CO)[C@H]3Cn4c(ccc(-c5cncnc5)c4=O)[C@H]3N2C)c1,1.36%
21,CCC(=O)N1C[C@@H](C)[C@@H](OC)CN(C)C(=O)c2cc(NC(=O)Nc3ccc(Cl)cc3)ccc2OC[C@@H]1C,15%
22,O=C(CC1CC1)N1CC(=O)N2[C@H](C1)[C@H](c1ccc(C#Cc3cccc(F)c3)cc1)[C@@H]2CO,23.8%

row,Structure (SMILES),inhibition
1,C[C@H](CO)N1C[C@H](C)[C@@H](CN(C)C(=O)c2cc(-c3ccccc3)on2)OCc2cnnn2CCCC1=O,-12.2%
2,CN1C(=O)c2cc(NC(=O)NCc3ccccc3)ccc2OC[C@@H]2O[C@@H](CC(=O)NCC3CCCCC3)CC[C@H]21,-20.9%
3,C[C@@H]1CN([C@@H](C)CO)C(=O)c2cc(NC(=O)Nc3cccc4ccccc34)ccc2O[C@@H](C)CCCCO[C@@H]1CN(C)Cc1ccc(C(F)(F)F)cc1,-20.9%
4,O=C(C[C@@H]1CC[C@@H](NC(=O)C2CCOCC2)[C@@H](CO)O1)NCC1CCCCC1,-39.2%
5,CCCC(=O)Nc1ccc2c(c1)C(=O)N(C)C[C@H](OC)[C@@H](C)CN(C(=O)c1ccccn1)[C@@H](C)CO2,25.7%
6,C[C@H]1CN([C@@H](C)CO)C(=O)c2ccccc2-c2ccccc2CO[C@H]1CN(C)Cc1ccc(Oc2ccccc2)cc1,47.8%
7,COc1ccccc1C#Cc1ccc([C@H]2[C@H](CO)N3CCCCN(C(=O)C4CCC4)C[C@@H]23)cc1,68.7% (active)
8,CCCN1C[C@H](C)[C@H](OC)CN(C)C(=O)c2ccc(NS(=O)(=O)c3cn(C)cn3)cc2OC[C@H]1C,-8.06%
9,Cc1ccc(S(=O)(=O)N[C@H]2C=C[C@H](CC(=O)NCc3ccc(Cl)c(Cl)c3)O[C@H]2CO)cc1,52.5% (active)
10,CO[C@@H]1CN(C)C(=O)c2cc(NC(=O)Nc3ccccc3F)ccc2OC[C@H](C)N(CCC(F)(F)F)C[C@H]1C,21%
11,O=C(Nc1ccc(-c2ccccc2)cc1)[C@H]1[C@H](CO)[C@H]2Cn3c(cccc3=O)[C@H]2N1CC1CCOCC1,14.4%
12,COc1ccc(CN(C)C[C@@H]2OCCCC[C@@H](C)Oc3ccc(NC(=O)C4CCCCC4)cc3C(=O)N([C@H](C)CO)C[C@@H]2C)cc1,-11.6%
13,COc1ccc2c3c(n(C)c2c1)[C@@H](CO)N(Cc1ccncc1)CC31CN(C(=O)Nc2cccc(F)c2)C1,52.9% (active)
14,C[C@@H]1CCCCO[C@@H](CN(C)Cc2ccc(C(=O)O)cc2)[C@H](C)CN([C@H](C)CO)C(=O)c2cc(N(C)C)ccc2O1,-3.21%
15,CCC(=O)N1C[C@H](C)[C@@H](OC)CN(C)C(=O)c2cc(NC(=O)Nc3ccc(Cl)cc3)ccc2OC[C@@H]1C,59.6% (active)
16,CCC(=O)N1C[C@@H](C)[C@@H](OC)CN(C)C(=O)c2cc(NC(=O)Nc3ccc(Cl)cc3)ccc2OC[C@H]1C,-27.4%
17,CN(C)C(=O)c1cc2c(c(-c3cccc(C4=CCCCC4)c3)n1)[C@@H](CCO)N(S(C)(=O)=O)C2,-7.52%
18,C[C@@H](NC(=O)C[C@@H]1C[C@H]2c3cc(NS(=O)(=O)c4ccc(F)cc4)ccc3O[C@H]2[C@@H](CO)O1)c1ccccc1,-0.447%
19,CO[C@@H]1CN(C)C(=O)c2cc(NS(=O)(=O)c3cccc(Cl)c3)ccc2OC[C@H](C)NC[C@@H]1C,4.93%
20,COc1ccc2c3c(n(C)c2c1)[C@H](CO)N(Cc1ccncc1)CC31CN(C(=O)Nc2cccc(F)c2)C1,46.1%
